# Hit rate of the full screen: of about 53,000 compounds, about 900 (1.7%) showed an effect of 50% or more. This excerpt belongs to a sample that is enriched for strong results.
# Tested on: Mycobacterium tuberculosis
# Experiment: Cornell - Phenotypic assay to identify agents that inhibit growth of Mycobacterium tuberculosis
# Assay type: functional
# Design: scale not given: direction of the effect not stated beside the values
# Conditions: 10 mM as filed; unlikely as a test dose
row,SMILES,Percent Effect [%]
1,Cc1cc(C)n(CC2CN(CC(=O)NC(C3CC3)C3CC3)CCO2)n1 (stereo not given),-31.15
2,CCc1csc(C2CCCN(C(=O)c3ccc(=O)n(CC)n3)C2)n1 (stereo not given),-10.64
3,COc1ccc(CNC(=O)Nc2ccc(S(=O)(=O)C(F)F)cc2)cc1,13.14
4,CC1CCC(NS(=O)(=O)CC(=O)Nc2ccccc2N2CCCC2)CC1 (stereo not given),81.68
5,Cc1cnn(CC2CN(CCc3ccccn3)CCO2)c1 (stereo not given),-8.826
6,Cn1nc2c(c1NC(=O)c1cccs1)CCC2,1.253
7,Cc1oncc1C(=O)N1CCC2(CC1)CC(N1CCOCC1)C2.O=C(O)C(F)(F)F,14.16
8,Cc1ccc(NC(=O)CNc2cccc3c2CCCC3)c(Br)c1,51.04
9,CS(=O)(=O)N1CCCC1C(=O)Nc1cnc2n1CCCC2 (stereo not given),9.053
10,CC(C(=O)NCC(C)(C)c1ccc2c(c1)OCCO2)n1cncn1 (stereo not given),-4.418
11,COc1ccccc1C1Cn2c(C)cnc2CN1Cc1ccc(C)nc1 (stereo not given),-10.88
12,COc1ccccc1C1CC(=O)Nc2c1c(=O)[nH]n2C1CCCC1 (stereo not given),42.49
13,COCCC(=O)NCc1ccc(-c2ccccc2C(=O)O)nc1,47.85
14,CCn1ncc(CN(C)C(=O)c2cc(C(F)(F)F)n(C)n2)c1C,9.297
15,CC(C)n1nccc1CN1Cc2nccn2CC1c1ccccc1 (stereo not given),55.64
16,Cc1cccc(NC2CCN(C(=O)Nc3cc(F)cc(F)c3)CC2)n1,-33.08
17,O=C(NC1CCN(CC2CCCC2)C1)N1CCC(OCC2CC2)CC1 (stereo not given),51.36
18,COc1ccc(C)cc1CN1CCC(c2cc3ncccc3cn2)CC1.Cl,102.1
19,Nc1cccnc1N1CCN(c2ccccc2)CC1,11.1
20,CCCn1ncc(-c2ccnc(N[C@@H]3C[C@@H]4CC[C@H]3C4)n2)c1C,88.15
21,COc1ccc(OC)c(C2CC(=O)Nc3nc(N4CCOCC4)sc32)c1 (stereo not given),77.37
22,Cc1nc(CCNC2CCN(Cc3ccccc3)C2)sc1C (stereo not given),2.096
23,O=S(=O)(N1CCCCC1)N1CCC(Oc2cnccn2)CC1,20.22
24,Cc1nc(CNCc2cccc(OC34CCCN(CC3)C4)c2)n[nH]1 (stereo not given),22.09
25,CC(C)c1ccc(CN[C@@H]2COC[C@H]2c2ccc(F)cc2)cc1,38.02
26,Cc1cccc(CN2C[C@@H]3OCCN(c4ccnc(N(C)C)n4)[C@@H]3C2)c1.O=C(O)C(F)(F)F,24.83
27,Cc1cc(CS(=O)(=O)C(C)C(=O)N(C)c2ccccc2)on1 (stereo not given),-17.42

row,SMILES,Percent Effect [%]
1,COc1ccc(CNC(=O)CNc2cc3c(cc2Cl)OCCCO3)cc1,53.68
2,CCC(Nc1ccc(CCN2CCOCC2)cc1)C(N)=O (stereo not given),-19.51
3,COc1cc(NCc2ncc[nH]2)ccc1Br,-5.052
4,Cc1ccc(OCCC(=O)N2CCN(c3cnccn3)CC2)cc1C,39.73
5,COc1ccc(N(C(=O)c2cnc(C)cn2)C(C)C)cc1F,-10.07
6,CCc1noc(CN(CCC2CCCCC2)CC(N)=O)n1,4.193
7,CCn1cc2c(n1)CN(Cc1ccc(C)o1)CC2COCC1CC1.O=C(O)C(F)(F)F (stereo not given),32.3
8,Cc1n[nH]c(C)c1-c1nccnc1CC1CCN(C(C)C)CC1,-33.1
9,NC(=O)CSCC(=O)NCC1CCCC1,-10.13
10,CC(C)NC1CCN(CCc2ccc3c(c2)CCO3)CC1,56.74
11,COc1cccc(S(=O)(=O)CCN2CCCN(C(C)=O)CC2)c1,16.19
12,Cc1cc(C)cc(CN2CCN(C(=O)CCc3n[nH]c(C)n3)CC2=O)c1,-36
13,Cc1nc(-c2ccncc2)ncc1C(C)NC(=O)Cn1ccccc1=O (stereo not given),-23.83
14,O=C(NC(Cc1ccsc1)c1nccs1)C1CC1 (stereo not given),1.52
15,O=C(N1CCOCC1)N1CCc2ncc(CN3CCCCC3)n2CC1.O=C(O)C(F)(F)F,15.78
16,CC1(C(=O)NC2CCCC2)CCCN(c2cnccn2)C1 (stereo not given),15.8
17,CCOc1ccc(NC(=O)c2[nH]c(C)cc2C)cc1CO,102.6
18,COc1ccccc1CC(=O)NC(C)c1nc2cccnc2n1C(C)C (stereo not given),-9.677
19,CCOC1CCN(C(=O)c2c(Cl)c3ccccc3n2C)CC1,55.05
20,Cc1ccccc1CS(=O)(=O)c1nnc(C(C)NC(=O)OC(C)(C)C)o1 (stereo not given),104.2
21,CCOc1cccc(COC(=O)c2cc(C)on2)n1,56.01
22,c1ccc2ncc(CC3CCNC3)cc2c1 (stereo not given),-46.09
23,Oc1cc(C2CCCCN2Cc2cccs2)nc(-c2ccccn2)n1 (stereo not given),21.14
24,CNC(=O)[C@@H]1CN(C(=O)C(C)C)C[C@H]1c1ccnc(N2CCCC2)n1.Cl,37.07
25,CNc1oc(-c2ccc(S(=O)(=O)N(C)C)o2)nc1C#N,17.81
26,O=C(c1cc(-c2ccco2)cs1)N1CCCC1,81.62
27,CCC1(O)CCCN(c2nc(-c3ccccn3)nc3c2c(C)nn3C)C1 (stereo not given),23.24

row,SMILES,Percent Effect [%]
1,COc1cccc(CN2CC[C@H](NC(C)=O)[C@@H](O)CC2)c1F,-15.13
2,COCCNC(=O)c1c(-n2cnnn2)sc2c1CCCC2,24.57
3,O=C(c1cc(COc2ccc3c(c2)OCO3)[nH]n1)N1CCCCO1,15.85
4,Cc1nccn1-c1ccc(=O)n(CCNC(=O)Cc2ccccc2)n1,4.846
5,Cc1ccc(C)c(CNC(=O)NC(C)(C(=O)O)c2ccco2)c1 (stereo not given),50.37
6,O=C(O)C(F)(F)F.O=C1CC(c2ccncc2)C2(CCN(C(=O)c3ccc[nH]3)CC2)N1 (stereo not given),-25.12
7,C[C@@H]1CN(C(=O)C2CCS(=O)(=O)CC2)CC[C@@]1(O)C1CCOCC1,26.03
8,CC(c1cccnc1)N(C)C(=O)NCCOc1ccc(C#N)cc1 (stereo not given),12.58
9,O=C(O)C(F)(F)F.O=C(O)C(F)(F)F.O=C(O)C(F)(F)F.c1cc(CNCC2OCCc3cn(CC4CCOCC4)nc32)ccn1 (stereo not given),-7.498
10,CCS(=O)(=O)Nc1ccn(Cc2cccc(F)c2)n1,-38.51
11,CCN(CC(C)C#N)C(=O)CNc1ccc(C(N)=O)c(C)c1 (stereo not given),7.465
12,Nc1nonc1C(=O)N1Cc2ccccc2OC2(CCOCC2)C1,-22.02
13,CN(C)[C@H]1CCN(c2nc(C(C)(C)C)nc3c2cnn3C)C1,15.83
14,CCn1ccnc1CN1CCCN(C(=O)COC2CCCC2)CC1,-24.49
15,C=C/C=c1\c(=C/C)oc2c(NCc3ccccc3)nc(CC)nc12,44.26
16,Cl.O=C(Cn1c(-c2ccco2)cc2cccnc21)N1CCCC1,60.37
17,CS(=O)(=O)N1CCN(c2ccnc(N3CCCC3)n2)CC1,7.415
18,O=C(NCCC(O)c1ccoc1)Nc1cccs1 (stereo not given),106.1
19,NCCc1cccc(CN2CCN(c3ccccc3)C(=O)C2)c1,-23.11
20,CCNC(=O)CCc1c(C)nc2cc(O)nn2c1C,3.574
21,Cc1cnn(CC(C)NCc2nc(-c3ccoc3)no2)c1 (stereo not given),-18.82
22,CC(C)S(=O)(=O)CC(=O)NCC(Cc1ccc(F)cc1)C(N)=O (stereo not given),7.629
23,Cc1cc(-c2cnc(NC3CC3)nc2-c2ccoc2C)on1,6.588
24,O=C(NCC(O)c1ccccc1)Nc1cccs1 (stereo not given),59.31
25,Cc1cc(C)c2[nH]c(=O)c(CN3CCCC4(C3)CN(C)C(=O)O4)cc2c1 (stereo not given),65.13
26,Cc1cnn(CC2CCCN2CCCc2nc3ccccc3o2)c1 (stereo not given),32.71
27,CS(=O)(=O)N[C@H]1CCO[C@]2(CCN(C(=O)c3ccccn3)C2)C1.O=C(O)C(F)(F)F,4.539

row,SMILES,Percent Effect [%]
1,N#Cc1nc(COc2ccc3c(c2)OCO3)oc1N1CCCC1,60.43
2,CS(=O)(=O)N1CC(c2nc(N)ncc2-c2ccc(F)cc2)C1,26.29
3,CN(CCN1CCOC1=O)CC(=O)Nc1cc(F)cc(F)c1,-4.563
4,CSCc1cccc(NC(=O)N2CCC(N3CC=CC3)C2)c1 (stereo not given),-39.08
5,CCn1cc(S(=O)(=O)NC(CO)Cc2c[nH]c3ccccc23)cn1 (stereo not given),-1.971
6,CCOC(=O)Cn1c(=O)nc2n1C(=O)N(c1ccccc1)C2,-0.8928
7,COc1cccc(C2SCC(=O)Nc3ccsc32)c1OC (stereo not given),25.58
8,Cc1cccc(NC2CCN(C(=O)Nc3cc(F)ccc3F)CC2)n1,0.502
9,Cc1nccc(C2CN(Cc3ccc(-c4ccccc4C(=O)O)o3)C2)n1,19.38
10,CCN(CC)C(=O)c1cc(C2(C)CCN(C(C)=O)CC2)nc(C)n1,3.743
11,CN(CC(=O)N(CCC#N)c1ccccc1)C1CCc2ccccc21 (stereo not given),6.676
12,CCNC(=O)[C@@H]1C[C@@H](NC(=O)Cc2ccncc2)CN1Cc1ccsc1,31.97
13,COc1ccc2c(c1)CN(c1nc(C)cc(C)n1)CC2,63.12
14,CCCN1CCN(C(=O)Nc2ccccc2Cl)[C@H]2CS(=O)(=O)C[C@H]21,2.165
15,COc1ncccc1CNCc1c(C(C)C)nn(C)c1OC,20.17
16,O=C(C[C@@H]1COC[C@H]2CN(Cc3ccc(F)cc3)C[C@@H]12)N1CCCC1.O=C(O)C(F)(F)F,-5.358
17,Cc1noc(NC(=O)c2ccc(Br)cc2)n1,106.9
18,COCc1cc(N2CCN(C3CCCCC3)CC2)n2nccc2n1,6.435
19,Cc1noc(C)c1CNC(=O)N1CCCC(C)CC1 (stereo not given),12.27
20,COCc1nn(Cc2ccc(Cl)s2)c(=O)o1,-31.25
21,c1ccc(-c2nc(CNCCn3cccn3)cs2)cc1,46.8
22,CCN(CC)c1ccc(NC(=O)NC(C)Cn2cccn2)cn1 (stereo not given),-29.36
23,Cc1nn(C)cc1NC(=O)CN1CCC(Oc2cnccn2)CC1,11.01
24,CCc1sc(-c2nnc(CNC(C)Cn3cccn3)o2)cc1C (stereo not given),50.91
